Screens: PubChem, several laboratories
In the library only some 7.2% were active in any assay of this set; here they are far more common.
Efflux pump inh – inhibitors of Candida efflux pumps in yeast, primary screen, S. cerevisiae, Nile Red, multiplex. S. cerevisiae Candida pump triplex. AID 485275, 2010. actives 0.44% (n = 330,000). inhibition, % at 10 µM;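 active = plate passing quality check with inhibition over a set limit, or well fluorescence over plate mean plus 4 SD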;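 note: Nile Red retained in pooled yeast measured as flow cytometry median fluorescence; 0% = buffer negative control and 100% = Enniatin B positive control; higher means more Nile Red kept so more efflux inhibition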
SUMO Mot1 rescue – yeast Mot1-301 growth rescue at high temperature, primary screen, SUMOylation pathway inhibitor project, S. cerevisiae, ATP luminescence, 38.5C; S. cerevisiae Mot1-301 growth rescue; percent above DMSO median, 100 means doubled; AID 2716, 2010; actives 1% (n = 320,000); growth rescue, % at 18.8 µM;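 active = every valid replicate shows activation above 250% relative to neutral control wells; inactive = the rest, any valid replicate at or below 250%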;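 note: OY570 slx delta 5 strain wells were the positive control but not used for scaling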
A1 inh – caspase 3/7 activation in MEF A1-2A-BIM cells, primary screen, A1 inhibitor project, cell-based, luminescence, HTS; Caspase-Glo 3/7 luminescence, 3 h; percent of clofoctol response, vehicle zero; caspase activation, % (test concentration not listed); actives 0.066% (n = 330,000);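 active = over half of replicate activation scores above 10%, or exactly half above 10 with the replicate mean above 10; inconclusive = replicate mean below 10 yet half the replicates above 10; inactive = over half of replicates below 10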
ALR H2O2 inh – inhibitors of human ALR sulfhydryl oxidase, primary screen, biochemical, H2O2 detection, HRP-luminol luminescence, single point. actives 3.8% (n = 290,000). FAD-linked sulfhydryl oxidase ALR (Homo sapiens), P55789. purified ALR, DTT oxidation. AID 485317, 2010. inhibition, % (test concentration not listed);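 active = mean replicate inhibition above about 79%, with every replicate also reaching it, limit read from the data; inconclusive = only one of the two criteria met; inactive = mean below limit and not every replicate reaching it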
VLA-4 inh – inhibition in human VLA-4 binding assay, primary screen, VLA-4 allosteric modulator project, MLPCN library, flow cytometry, VLA-4 expressing cells. Integrin alpha-4 (Homo sapiens), P13612. ligand binding flow cytometry. inhibition, % (about 7 µM as worked out from the volumes in the protocol). actives 0.2% (n = 330,000); in the data active = inhibition above about 50%
AHR activator – AHR activators, primary screen, cell-based, luminescence, luciferase reporter, human; Aryl hydrocarbon receptor (Homo sapiens), P35869; AHR-responsive luciferase reporter cells; activation, % at 5 µM; actives 2.5% (n = 320,000); in the data active = activation above about 47%;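 note: 0% = vehicle wells and 100% = reference agonist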
AHR act confirm – AHR activators, confirmation, cell-based, luminescence, luciferase reporter, human; human cells, AHR-responsive luciferase reporter; activation, % at 9 µM; shares compounds with AHR activator; actives 87% (n = 2,300); AID 2845, 2010; in the data active = activation above about 49%;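 note: HepG2 hepatoma cells carrying a DRE-driven firefly luciferase reporter; 0% = vehicle wells and 100% = reference agonist wells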
PXR act counter – human PXR activators, counter-screen for AHR activator project, cell-based, luciferase luminescence. activation, % at 11.6 µM. AID 434939, 2010. shares compounds with AHR activator. actives 88% (n = 2,300). cell-based PXR reporter; in the data active = activation above about 11%;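 note: human hepatoma DPX-2 cells expressing full-length human PXR; 0% = DMSO and 100% = reference agonist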
Target sequence (O75469 whole entry, looked up): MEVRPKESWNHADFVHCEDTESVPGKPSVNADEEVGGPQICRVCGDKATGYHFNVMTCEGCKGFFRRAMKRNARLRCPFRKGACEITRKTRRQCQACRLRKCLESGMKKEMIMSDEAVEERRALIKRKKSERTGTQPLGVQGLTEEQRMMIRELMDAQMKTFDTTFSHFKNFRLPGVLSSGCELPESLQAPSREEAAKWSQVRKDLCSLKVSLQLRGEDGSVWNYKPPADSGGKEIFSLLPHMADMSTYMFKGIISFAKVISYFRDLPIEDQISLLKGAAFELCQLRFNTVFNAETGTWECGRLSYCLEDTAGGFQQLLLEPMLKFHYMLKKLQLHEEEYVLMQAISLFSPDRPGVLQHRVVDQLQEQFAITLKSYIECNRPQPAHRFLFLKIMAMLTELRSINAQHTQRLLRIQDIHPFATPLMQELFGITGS
Active calls of the source: *; i = inactive; ? = inconclusive; nt = not tested or not shown.

SMILES	Efflux pump inh	SUMO Mot1 rescue	A1 inh	ALR H2O2 inh	VLA-4 inh	AHR activator	AHR act confirm	PXR act counter
Fc1cccc(/C=N/Nc2ncnc3nc[nH]c23)c1	0	-15	-8	-2	4	105*	78*	33*
COc1cc(-c2cc(C(=O)Nc3ccc(C)c(S(=O)(=O)N4CCOCC4)c3)c3ccccc3n2)cc(OC)c1OC	0	-13	-1	-11	-17	4	nt	nt
CCc1nnc(NC(=O)/C=C/c2ccco2)s1	0	16	1	2	3	93*	59*	58*
CCn1cc(C(=O)O)c(=O)c2cnc(N3CCN(C(=S)Nc4ccccc4)CC3)nc21	0	7	1	2	14	3	nt	nt
COc1cccc(C=Nc2cc(C)cc(C)c2)c1O	0	10	-1	-3	-8	0	nt	nt
COc1ccccc1-n1cc(-c2ccc(C)cc2)[nH]c1=S	0	1	0	33	7	109*	87*	97*
OCC1CCCN1C(=S)Nc1ccccc1 (centres undefined)	0	-21	1	-21	7	-3	nt	nt
Cc1c(C(=O)Nc2nnc(C3CC3)s2)oc2ccccc12	0	1	-2	nt	1	111*	136*	55*
CCn1c2ccccc2c2cc(NC(=O)c3cccc([N+](=O)[O-])c3C)ccc21	0	31	-1	nt	15	113*	87*	55*
Cc1cccc(NC(=S)N/N=C/c2ccc3c(c2)OCO3)c1	0	1	1	-12	-9	94*	71*	87*
N=c1n(CCN2CCOCC2)c2ccccc2n1CC(=O)c1cccc([N+](=O)[O-])c1	0	3	0	2	1	134*	148*	87*
C=CCn1c(O)c(N=Nc2ccccc2O)c2ccccc21	0	102	0	-1	i	82*	87*	33*
Cc1nc(NC(=O)CSc2cc(C)c3ccccc3n2)c(Cl)cc1Cl	0	74	0	-4	22	10	nt	nt
NC(=O)C1CCN(c2ccc(S(=O)(=O)N3CCC(Cc4ccccc4)CC3)cn2)CC1	0	-6	0	nt	-1	-2	nt	nt
O=C(/C=C/c1ccccc1)c1c[nH]c2ccccc12	0	-9	-5	-4	2	84*	93*	32*
CC(=O)n1cc(/C=N/NC(=O)c2sc(C)nc2C)c2ccccc21	0	nt	0	-8	0	94*	64*	nt
CC1CN(C(=O)c2c(Br)cnn2C)CC(C)O1 (centres undefined)	0	0	0	5	10	1	nt	nt
Cc1ccc([C@@H]2[C@@H]3C(=O)N(C)C(=O)[C@@H]3[C@]3(C)C(=O)N(CCO)CC(=O)N23)o1	0	10	0	-5	-5	0	nt	nt
O=C(/C=C/c1ccccc1)N1CCN(CCN2C(=O)c3cccc4cccc(c34)C2=O)CC1	0	8	0	2	7	102*	83*	51*
CC(C)(C)C(=O)Nc1ccc(C(=O)CN2C(=O)NC3(CCOc4ccccc43)C2=O)cc1 (centres undefined)	0	11	0	-10	-4	14	nt	nt
OCCSc1nc(-c2ccccc2)nc2ccc(F)cc12	0	5	0	2	-4	102*	95*	24*
[N-]=[N+]=NC(c1ccccc1)c1nc2ccccc2[nH]c1=O (centres undefined)	0	-10	0	-15	14	10	nt	nt
COc1ccccc1CNS(=O)(=O)c1c(C(=O)N2CCCCCC2)c(C)n(C)c1C	0	-1	0	-6	8	0	nt	nt
Cc1ccc(-c2noc(-c3ccccc3Br)n2)cc1	0	-5	-6	1	-9	126*	120*	18*
O=C(CSc1nc(-c2ccccc2Cl)ns1)Nc1ccc2c(c1)OCO2	0	3	0	-6	38	87*	72*	17*
SMILES	Efflux pump inh	SUMO Mot1 rescue	A1 inh	ALR H2O2 inh	VLA-4 inh	AHR activator	AHR act confirm	PXR act counter
Clc1ccc(-n2nnc(-c3nccs3)n2)cc1Cl	nt	330*	-11	92*	nt	116*	84*	33*
COc1ccc(-c2[nH]c(-c3ccc(F)cc3)nc2SCC(=O)NCc2ccco2)cc1OC	0	126	0	nt	4	80*	63*	57*
COc1cc(OC)cc(C(=O)Nc2ncc3c(n2)CC(C)CC3=O)c1 (centres undefined)	0	-28	1	5	5	16	nt	nt
O=C(Nc1cccc(F)c1)c1c(F)c(F)c(F)c(F)c1F	0	72	-1	-7	-2	95*	72*	30*
CCCCCC(C)n1[nH]c(=O)cc1N (centres undefined)	0	6	1	28	11	0	nt	nt
c1ccc(-c2nc3cc4ccccc4cc3[nH]2)nc1	0	-30	-8	-7	-1	114*	44	23*
COC(=O)c1cc(C(=O)Nc2nnc(C3CC3)s2)cc([N+](=O)[O-])c1	0	-14	1	-4	-5	81*	83*	nt
CCOC(=O)c1[nH]c2cc3c(cc2c1NC(=O)CN1CCCCC1C)OCO3 (centres undefined)	0	-1	1	5	-5	97*	92*	182*
Cc1nn(C)c(Cl)c1S(=O)(=O)N1CCC(CO)(CCc2ccccc2)CC1	1	-5	0	2	-10	0	nt	nt
COc1cc(NC(=O)c2ccc3nsnc3c2)cc(OC)c1OC	0	8	0	-6	-2	37	nt	nt
O=C(Oc1coc(CSc2ncccn2)cc1=O)c1ccco1	0	6	-1	?	1	-1	nt	nt
CC(C)n1cc(CN2CCC(Oc3ccc(C(=O)N4CCCC4)cc3)CC2)cn1	0	-4	0	-8	12	-1	nt	nt
CC(Oc1ccc(Cl)cc1Cl)C(=O)Nc1cccc(O)c1 (centres undefined)	0	17	0	23	5	-1	nt	nt
CCOc1ccc(S(=O)(=O)N2CCN(c3ccccc3F)CC2)c2cccnc12	0	7	1	nt	nt	-1	nt	nt
O=C(NCc1ccncc1)Nc1cc(Cl)ccc1Cl	0	-7	0	-14	3	97*	63*	26*
O=C(/C=C/c1ccco1)Nc1nnc(-c2ccco2)s1	0	-1	0	8	1	13	nt	nt
Cc1cc(-c2cc(C(=O)NCc3ccccc3)on2)nc(S(C)(=O)=O)n1	0	9	0	5	-8	0	nt	nt
